Laboratory results: the supplement of paper PMC13380429

Assays:
[1] = tested on: Vero E6 infected with SARS-CoV-2; assay: morphology score (similarity to uninfected cells); higher = more like uninfected cells; settings: 24 h
[2] = tested on: Vero E6 infected with SARS-CoV-2; assay: SARS-CoV-2 infection rate relative to infected DMSO; higher = more infection, active = 60 or less; settings: 24 h

| SMILES | morphology score [1] | SARS-CoV-2 infection rate [2] |
| --- | --- | --- |
| Nc1ncnc2c1C(=O)N(c1ccc([C@H]3CC[C@H](CC(=O)O)CC3)cc1)CCO2 (10 µM) | 0.118 | 92.5% (inactive) |
| Nc1cc(Cl)c(N=C2NCCN2)c(Cl)c1 [apraclonidine] (10 µM) | -0.0224 | 110% (inactive) |
| C[C@@H](CN)CC(=O)O [3-methyl-GABA] (10 µM) | 0.0225 | 102% (inactive) |
| Cn1cc(/C=C2\C(=O)Nc3cccnc32)c2ccccc21 (10 µM) | -0.0337 | 92.5% (inactive) |
| Oc1ccc2c3c1O[C@H]1c4oc5ccccc5c4C[C@@]4(O)[C@@H](C2)N(CC2CC2)CC[C@]314 [naltriben] (10 µM) | -0.128 | 106% (inactive) |
| CC(=O)Nc1ccc(NC(=S)NC(=O)c2ccc(C(C)(C)C)cc2)cc1 [tenovin-1] (10 µM) | -0.0316 | 109% (inactive) |
| Nc1nc(O)c2[nH]nnc2n1 [azaguanine-8] (0.833333 µM) | 0.322 | 51.5% (active) |
| O=C1[C@@H]2[C@H]3CC[C@H](C3)[C@@H]2C(=O)N1CCCCN1CCN(c2ncccn2)CC1 [tandospirone] (10 µM) | -0.0978 | 99% (inactive) |
| c1ccc(COCCCc2c[nH]cn2)cc1 [proxyfan] (10 µM) | -0.149 | 115% (inactive) |
| CC(=O)CCCCn1c(=O)c2c(ncn2C)n(C)c1=O [pentoxifylline] (10 µM) | 0.0323 | 104% (inactive) |
| CN(C)CCN1C(=O)c2cccc3cc(NC(N)=O)cc(c23)C1=O [unbs-5162] (10 µM) | 0.115 | 102% (inactive) |
| Oc1ccc(CC2NCCc3cc(O)c(O)cc32)cc1 (stereo not given) [higenamine] (0.833333 µM) | 0.0764 | 103% (inactive) |
| CCOc1ccc(Cc2nccc3cc(OCC)c(OCC)cc23)cc1OCC [ethaverine] (10 µM) | 0.2 | 100% (inactive) |
| Cc1cnc(C(=O)NCCc2ccc(S(=O)(=O)NC(=O)NC3CCCCC3)cc2)cn1 [glipizide] (10 µM) | 0.218 | 96% (inactive) |
| O=C(O)c1cc(C(=O)O)c(C(=O)N(Cc2cccc(Oc3ccccc3)c2)[C@H]2CCCc3ccccc32)cc1C(=O)O (10 µM) | 0.189 | 95.5% (inactive) |
| CC(C)=CCC/C(C)=C/CC/C(C)=C/C=C/C(C)=C/C(=O)O [peretinoin] (10 µM) | -0.00242 | 108% (inactive) |
| CCc1c(-c2ccccc2)c(-c2ccccc2)nn1-c1ccccc1-c1cccc(OCC(=O)O)c1 (10 µM) | 0.0748 | 96.5% (inactive) |
| CSc1nc(-c2ccc(F)cc2)c(-c2ccnc(N[C@@H](C)c3ccccc3)c2)[nH]1 (10 µM) | -0.159 | 107% (inactive) |
| COc1cc(SC)ccc1C(=O)N1CCC(Cc2ccccc2)CC1 (10 µM) | 0.0267 | 104% (inactive) |
| O=C(Nc1ccncc1)C(=O)c1cn(Cc2ccc(Cl)cc2)c2ccccc12 [indibulin] (0.833333 µM) | -0.246 | 124% (inactive) |
| Cc1ccc(C[N+](C)(C)C)o1 [5-methylfurmethiodide] (10 µM) | -0.123 | 117% (inactive) |
| CS(=O)(=O)N(Cc1ccco1)C[C@@H](O)Cn1c2ccccc2c2ccccc21 (10 µM) | 0.000274 | 91% (inactive) |
| O=c1c(O)c(-c2ccc(O)cc2O)oc2cc(O)cc(O)c12 [morin] (10 µM) | 0.0742 | 108% (inactive) |
| CC(=O)N1CCC[C@H]1C(=O)N[C@@H](Cc1cnc[nH]1)C(=O)N[C@@H](CO)C(=O)N[C@@H](CS)C(=O)N[C@@H](CC(N)=O)C(N)=O (10 µM) | 0.0957 | 93% (inactive) |
| Nc1ccncc1 [dalfampridine] (10 µM) | 0.0807 | 103% (inactive) |
| COc1cc(C#N)ccc1S(=O)(=O)Nc1ccc2c(c1)cc(C)c(=O)n2C (10 µM) | 0.0143 | 102% (inactive) |
| O=C(CSc1nc2c(c(=O)n1-c1ccccc1)SCC2)Nc1ccc(-c2ccccc2)cn1 (10 µM) | 0.109 | 112% (inactive) |
| Nc1nc2ccc(OC(F)(F)F)cc2s1 [riluzole] (10 µM) | 0.188 | 105% (inactive) |
| Cc1ccc(O)c([C@H](CCN(C(C)C)C(C)C)c2ccccc2)c1 [tolterodine] (10 µM) | 0.35 | 77.5% (inactive) |
| CN1CCN(c2nc3ccccc3nc2Cl)CC1 (10 µM) | 0.162 | 102% (inactive) |
